For assay [1], the target named is Death-associated protein kinase 1 (Homo sapiens) (UniProt P53355). The settings on record: at 1 µM.
Assay [2] shares this target. The settings on record: at 10 µM.
Assay [3] has as its target Death-associated protein kinase 2 (Homo sapiens) (UniProt Q9UIK4). The settings on record: at 10 µM.
Assay [4] deals with T1, Dual specificity tyrosine-phosphorylation-regulated kinase 2 (Homo sapiens) (UniProt Q92630).
T1 sequence (whole entry): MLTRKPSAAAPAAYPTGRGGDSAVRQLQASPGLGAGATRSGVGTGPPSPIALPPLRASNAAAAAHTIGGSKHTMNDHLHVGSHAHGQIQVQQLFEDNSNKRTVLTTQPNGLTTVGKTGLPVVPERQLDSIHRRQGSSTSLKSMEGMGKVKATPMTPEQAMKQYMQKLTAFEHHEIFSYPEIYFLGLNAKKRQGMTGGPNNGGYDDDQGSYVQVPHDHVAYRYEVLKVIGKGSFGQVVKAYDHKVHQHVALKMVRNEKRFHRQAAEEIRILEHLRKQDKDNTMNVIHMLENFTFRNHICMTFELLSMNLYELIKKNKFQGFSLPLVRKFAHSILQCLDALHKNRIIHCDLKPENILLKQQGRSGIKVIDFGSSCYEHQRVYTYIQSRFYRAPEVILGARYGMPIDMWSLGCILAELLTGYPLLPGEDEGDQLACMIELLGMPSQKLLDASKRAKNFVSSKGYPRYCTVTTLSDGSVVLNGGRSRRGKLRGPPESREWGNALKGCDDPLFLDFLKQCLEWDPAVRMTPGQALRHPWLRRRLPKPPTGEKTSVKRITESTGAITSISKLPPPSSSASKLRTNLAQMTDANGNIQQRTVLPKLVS
The settings on record: at 1 µM.

Assay [5] addresses T1, Dual specificity tyrosine-phosphorylation-regulated kinase 2 (Homo sapiens). The settings on record: at 10 µM.
In assay [6] the target is Epidermal growth factor receptor (Homo sapiens) (UniProt P00533). The settings on record: at 10 µM.
Assay [7] has as its target Death-associated protein kinase 2 (Homo sapiens) (UniProt Q9UIK4). The settings on record: at 1 µM.
Assay [8] addresses T2, Serine/threonine-protein kinase DCLK2 (Homo sapiens) (UniProt Q8N568).
T2 sequence (whole entry): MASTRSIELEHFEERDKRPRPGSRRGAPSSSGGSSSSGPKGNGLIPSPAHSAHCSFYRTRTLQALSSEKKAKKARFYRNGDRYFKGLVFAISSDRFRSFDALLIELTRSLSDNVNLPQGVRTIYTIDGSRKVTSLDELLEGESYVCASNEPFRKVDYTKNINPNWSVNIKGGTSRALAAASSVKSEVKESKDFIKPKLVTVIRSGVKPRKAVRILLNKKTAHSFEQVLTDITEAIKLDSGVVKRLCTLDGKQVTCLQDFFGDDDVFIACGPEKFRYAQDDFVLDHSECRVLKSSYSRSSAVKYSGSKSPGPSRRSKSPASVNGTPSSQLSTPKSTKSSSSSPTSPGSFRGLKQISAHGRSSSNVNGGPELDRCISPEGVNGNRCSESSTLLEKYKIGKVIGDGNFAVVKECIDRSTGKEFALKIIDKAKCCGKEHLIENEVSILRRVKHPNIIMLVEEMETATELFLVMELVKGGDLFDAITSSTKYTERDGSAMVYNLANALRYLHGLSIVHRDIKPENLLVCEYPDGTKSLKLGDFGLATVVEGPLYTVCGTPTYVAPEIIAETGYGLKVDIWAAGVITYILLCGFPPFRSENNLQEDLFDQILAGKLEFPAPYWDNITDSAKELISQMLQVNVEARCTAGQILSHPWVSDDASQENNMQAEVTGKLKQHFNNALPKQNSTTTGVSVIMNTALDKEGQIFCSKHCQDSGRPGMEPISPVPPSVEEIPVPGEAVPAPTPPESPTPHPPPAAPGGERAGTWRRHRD
The settings on record: at 1 µM.

The target in assay [9] is T2, Serine/threonine-protein kinase DCLK2 (Homo sapiens). The settings on record: at 10 µM.
Assay [10] addresses T3, Discoidin domain-containing receptor 2 (Homo sapiens) (UniProt Q16832).
T3 sequence (whole entry): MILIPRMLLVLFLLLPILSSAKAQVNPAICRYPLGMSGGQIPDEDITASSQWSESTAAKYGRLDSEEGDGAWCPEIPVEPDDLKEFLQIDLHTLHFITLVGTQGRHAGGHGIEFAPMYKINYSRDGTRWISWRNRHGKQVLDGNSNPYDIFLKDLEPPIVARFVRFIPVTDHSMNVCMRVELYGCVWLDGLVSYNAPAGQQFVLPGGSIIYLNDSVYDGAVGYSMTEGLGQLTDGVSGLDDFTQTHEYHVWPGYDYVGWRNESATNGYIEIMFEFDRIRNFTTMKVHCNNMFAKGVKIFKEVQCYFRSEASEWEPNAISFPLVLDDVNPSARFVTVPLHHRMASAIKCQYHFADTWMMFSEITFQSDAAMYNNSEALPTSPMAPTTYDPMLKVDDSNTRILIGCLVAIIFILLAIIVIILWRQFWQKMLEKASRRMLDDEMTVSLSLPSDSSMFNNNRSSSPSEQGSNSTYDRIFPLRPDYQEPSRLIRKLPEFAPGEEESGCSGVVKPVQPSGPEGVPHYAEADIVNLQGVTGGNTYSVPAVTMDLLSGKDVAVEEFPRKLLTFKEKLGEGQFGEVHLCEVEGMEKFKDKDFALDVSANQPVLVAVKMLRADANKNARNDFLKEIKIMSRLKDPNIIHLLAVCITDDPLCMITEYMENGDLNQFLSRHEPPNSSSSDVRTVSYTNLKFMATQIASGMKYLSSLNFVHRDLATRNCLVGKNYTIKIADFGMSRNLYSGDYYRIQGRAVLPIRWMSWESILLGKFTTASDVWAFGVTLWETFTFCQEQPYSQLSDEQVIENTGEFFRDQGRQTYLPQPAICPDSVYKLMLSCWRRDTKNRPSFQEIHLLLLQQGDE
The settings on record: at 1 µM.

In assay [11] the target is T3, Discoidin domain-containing receptor 2 (Homo sapiens). The settings on record: at 10 µM.
Assay [12] addresses T4, Myotonin-protein kinase (Homo sapiens) (UniProt Q09013).
T4 sequence (whole entry): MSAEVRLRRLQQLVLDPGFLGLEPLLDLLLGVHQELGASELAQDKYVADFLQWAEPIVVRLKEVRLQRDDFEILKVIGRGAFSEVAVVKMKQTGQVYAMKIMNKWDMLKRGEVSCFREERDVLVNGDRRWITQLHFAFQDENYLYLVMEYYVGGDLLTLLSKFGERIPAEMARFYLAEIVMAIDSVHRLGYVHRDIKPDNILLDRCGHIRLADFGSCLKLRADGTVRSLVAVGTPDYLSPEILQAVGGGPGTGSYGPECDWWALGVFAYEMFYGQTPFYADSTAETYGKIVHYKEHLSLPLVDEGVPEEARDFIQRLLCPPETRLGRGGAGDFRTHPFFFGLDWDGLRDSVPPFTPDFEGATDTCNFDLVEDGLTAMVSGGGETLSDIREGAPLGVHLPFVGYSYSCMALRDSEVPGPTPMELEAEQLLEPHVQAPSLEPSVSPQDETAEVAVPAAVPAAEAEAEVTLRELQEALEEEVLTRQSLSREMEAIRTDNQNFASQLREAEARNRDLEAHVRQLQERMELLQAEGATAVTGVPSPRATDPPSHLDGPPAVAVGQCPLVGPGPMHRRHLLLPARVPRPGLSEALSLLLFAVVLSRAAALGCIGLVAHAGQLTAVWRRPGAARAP
The settings on record: at 1 µM.

Assay [13] addresses T4, Myotonin-protein kinase (Homo sapiens). The settings on record: at 10 µM.
Assay [14] addresses T5, Serine/threonine-protein kinase 17A (Homo sapiens) (UniProt Q9UEE5).
T5 sequence (whole entry): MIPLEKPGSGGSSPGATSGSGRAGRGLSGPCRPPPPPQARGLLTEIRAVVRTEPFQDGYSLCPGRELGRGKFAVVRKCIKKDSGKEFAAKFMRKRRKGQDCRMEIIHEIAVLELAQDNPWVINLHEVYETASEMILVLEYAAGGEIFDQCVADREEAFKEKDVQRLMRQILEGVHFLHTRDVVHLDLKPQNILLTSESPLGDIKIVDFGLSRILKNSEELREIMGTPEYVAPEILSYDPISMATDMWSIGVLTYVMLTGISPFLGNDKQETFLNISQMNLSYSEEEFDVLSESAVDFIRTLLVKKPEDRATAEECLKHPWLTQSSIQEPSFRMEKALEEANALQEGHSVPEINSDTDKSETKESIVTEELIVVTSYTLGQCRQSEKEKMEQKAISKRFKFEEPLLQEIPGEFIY
The settings on record: at 1 µM.

The target in assay [15] is T5, Serine/threonine-protein kinase 17A (Homo sapiens). The settings on record: at 10 µM.
For assay [16], the target named is T6, Ephrin type-A receptor 1 (Homo sapiens) (UniProt P21709).
T6 sequence (whole entry): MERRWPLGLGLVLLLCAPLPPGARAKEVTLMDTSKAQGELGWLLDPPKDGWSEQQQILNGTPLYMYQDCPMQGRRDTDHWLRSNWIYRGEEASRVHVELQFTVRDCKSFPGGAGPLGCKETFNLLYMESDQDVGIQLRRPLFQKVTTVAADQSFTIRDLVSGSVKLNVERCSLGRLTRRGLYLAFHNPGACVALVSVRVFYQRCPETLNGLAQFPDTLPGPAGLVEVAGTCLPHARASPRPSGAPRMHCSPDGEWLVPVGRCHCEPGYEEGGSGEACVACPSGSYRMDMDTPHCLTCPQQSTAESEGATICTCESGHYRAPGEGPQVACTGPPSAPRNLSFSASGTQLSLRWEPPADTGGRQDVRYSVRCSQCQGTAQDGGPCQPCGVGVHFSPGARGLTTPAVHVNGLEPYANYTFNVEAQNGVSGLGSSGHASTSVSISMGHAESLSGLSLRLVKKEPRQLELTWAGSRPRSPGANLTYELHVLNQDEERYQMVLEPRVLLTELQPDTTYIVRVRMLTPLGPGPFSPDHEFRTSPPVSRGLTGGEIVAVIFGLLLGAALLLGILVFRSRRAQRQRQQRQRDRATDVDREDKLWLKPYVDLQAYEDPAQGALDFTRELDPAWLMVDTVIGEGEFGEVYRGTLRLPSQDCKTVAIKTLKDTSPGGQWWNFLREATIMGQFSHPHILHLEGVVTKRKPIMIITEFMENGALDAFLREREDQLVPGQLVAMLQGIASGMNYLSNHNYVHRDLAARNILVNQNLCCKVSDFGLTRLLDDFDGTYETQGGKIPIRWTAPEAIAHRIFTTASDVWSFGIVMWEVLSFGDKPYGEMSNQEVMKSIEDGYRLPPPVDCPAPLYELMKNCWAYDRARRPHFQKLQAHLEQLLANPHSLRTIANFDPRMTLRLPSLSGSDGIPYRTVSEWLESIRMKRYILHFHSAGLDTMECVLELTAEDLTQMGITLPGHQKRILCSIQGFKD
The settings on record: at 1 µM.

Assay [17] deals with T6, Ephrin type-A receptor 1 (Homo sapiens). The settings on record: at 10 µM.
The target in assay [18] is Ephrin type-A receptor 2 (Homo sapiens) (UniProt P29317). The settings on record: at 1 µM.
Assay [19] shares this target. The settings on record: at 10 µM.
Assay [20] concerns the target T7, Ephrin type-A receptor 3 (Homo sapiens) (UniProt P29320).
T7 sequence (whole entry): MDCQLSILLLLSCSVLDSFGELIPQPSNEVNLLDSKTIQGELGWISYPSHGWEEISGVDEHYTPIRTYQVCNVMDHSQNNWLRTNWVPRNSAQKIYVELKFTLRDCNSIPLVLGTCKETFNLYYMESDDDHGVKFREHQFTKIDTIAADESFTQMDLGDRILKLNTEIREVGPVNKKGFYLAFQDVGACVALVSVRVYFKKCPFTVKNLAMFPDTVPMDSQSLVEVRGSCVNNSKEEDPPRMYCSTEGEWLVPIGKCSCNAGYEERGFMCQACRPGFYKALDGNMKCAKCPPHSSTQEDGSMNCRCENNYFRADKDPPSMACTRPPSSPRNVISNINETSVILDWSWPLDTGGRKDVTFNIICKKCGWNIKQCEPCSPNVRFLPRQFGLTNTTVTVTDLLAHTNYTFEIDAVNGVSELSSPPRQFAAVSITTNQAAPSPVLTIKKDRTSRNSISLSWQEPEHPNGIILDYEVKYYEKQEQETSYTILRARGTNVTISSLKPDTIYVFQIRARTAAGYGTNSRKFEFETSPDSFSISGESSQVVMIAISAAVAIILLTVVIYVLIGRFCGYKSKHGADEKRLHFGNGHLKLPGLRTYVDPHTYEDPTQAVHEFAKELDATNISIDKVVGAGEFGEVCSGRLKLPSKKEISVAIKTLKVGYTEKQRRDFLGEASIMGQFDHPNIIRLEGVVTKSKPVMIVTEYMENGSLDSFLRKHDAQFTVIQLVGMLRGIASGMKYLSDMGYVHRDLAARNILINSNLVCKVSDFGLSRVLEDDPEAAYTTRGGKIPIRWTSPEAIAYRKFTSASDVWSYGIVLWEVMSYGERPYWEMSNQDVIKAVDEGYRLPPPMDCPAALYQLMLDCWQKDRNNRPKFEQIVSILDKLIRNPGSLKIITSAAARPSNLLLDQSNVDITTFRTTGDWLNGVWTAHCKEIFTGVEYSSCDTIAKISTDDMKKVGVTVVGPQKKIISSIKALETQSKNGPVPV
The settings on record: at 1 µM.

Death-associated protein kinase 2 (Homo sapiens), sequence (Q9UIK4 whole entry, looked up): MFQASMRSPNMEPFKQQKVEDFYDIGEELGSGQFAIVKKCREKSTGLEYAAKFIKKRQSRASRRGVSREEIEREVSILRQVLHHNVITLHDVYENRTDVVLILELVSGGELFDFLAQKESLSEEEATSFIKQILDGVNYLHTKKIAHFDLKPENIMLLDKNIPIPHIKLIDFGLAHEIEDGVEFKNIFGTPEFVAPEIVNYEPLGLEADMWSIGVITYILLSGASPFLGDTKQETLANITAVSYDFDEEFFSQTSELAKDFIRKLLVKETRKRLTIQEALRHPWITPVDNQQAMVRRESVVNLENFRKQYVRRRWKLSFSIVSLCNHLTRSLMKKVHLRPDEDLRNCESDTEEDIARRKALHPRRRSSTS
Death-associated protein kinase 1 (Homo sapiens), sequence (P53355 whole entry, looked up): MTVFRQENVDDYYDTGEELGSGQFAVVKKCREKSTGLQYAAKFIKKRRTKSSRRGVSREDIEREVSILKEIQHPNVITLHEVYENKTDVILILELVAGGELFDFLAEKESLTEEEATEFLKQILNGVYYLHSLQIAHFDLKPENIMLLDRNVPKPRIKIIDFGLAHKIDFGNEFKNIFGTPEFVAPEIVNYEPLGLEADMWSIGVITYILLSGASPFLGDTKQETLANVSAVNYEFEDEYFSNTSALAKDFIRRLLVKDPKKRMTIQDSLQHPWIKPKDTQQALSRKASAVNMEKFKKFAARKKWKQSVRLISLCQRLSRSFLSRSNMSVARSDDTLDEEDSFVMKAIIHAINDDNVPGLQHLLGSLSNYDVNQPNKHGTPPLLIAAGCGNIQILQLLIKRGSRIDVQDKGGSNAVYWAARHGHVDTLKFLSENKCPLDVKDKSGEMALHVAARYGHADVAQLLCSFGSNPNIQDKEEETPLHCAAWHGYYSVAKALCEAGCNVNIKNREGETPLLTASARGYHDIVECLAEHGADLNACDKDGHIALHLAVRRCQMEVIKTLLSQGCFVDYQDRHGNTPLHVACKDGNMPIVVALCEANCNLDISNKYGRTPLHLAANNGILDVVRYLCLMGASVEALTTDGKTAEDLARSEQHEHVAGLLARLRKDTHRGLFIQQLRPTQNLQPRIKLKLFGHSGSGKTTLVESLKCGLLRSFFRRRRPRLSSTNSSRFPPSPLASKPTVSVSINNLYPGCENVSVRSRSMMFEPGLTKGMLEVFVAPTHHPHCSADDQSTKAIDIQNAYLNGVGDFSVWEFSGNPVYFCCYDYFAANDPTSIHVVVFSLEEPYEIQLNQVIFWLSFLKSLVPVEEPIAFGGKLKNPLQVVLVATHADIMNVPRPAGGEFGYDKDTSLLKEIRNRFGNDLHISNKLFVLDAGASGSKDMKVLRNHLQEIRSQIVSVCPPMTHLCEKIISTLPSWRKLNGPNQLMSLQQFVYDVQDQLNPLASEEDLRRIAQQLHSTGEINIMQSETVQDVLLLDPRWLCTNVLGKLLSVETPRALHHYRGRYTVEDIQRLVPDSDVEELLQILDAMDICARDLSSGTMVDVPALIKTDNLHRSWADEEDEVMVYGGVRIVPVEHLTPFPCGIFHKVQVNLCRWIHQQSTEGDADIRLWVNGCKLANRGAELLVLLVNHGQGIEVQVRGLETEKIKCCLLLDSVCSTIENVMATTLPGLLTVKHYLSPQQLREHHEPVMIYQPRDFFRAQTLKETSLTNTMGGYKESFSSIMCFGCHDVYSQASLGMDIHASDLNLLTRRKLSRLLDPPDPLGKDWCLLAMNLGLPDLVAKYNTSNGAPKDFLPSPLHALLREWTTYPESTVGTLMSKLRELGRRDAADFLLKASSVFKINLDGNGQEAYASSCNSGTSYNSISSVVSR
Ephrin type-A receptor 2 (Homo sapiens), sequence (P29317 whole entry): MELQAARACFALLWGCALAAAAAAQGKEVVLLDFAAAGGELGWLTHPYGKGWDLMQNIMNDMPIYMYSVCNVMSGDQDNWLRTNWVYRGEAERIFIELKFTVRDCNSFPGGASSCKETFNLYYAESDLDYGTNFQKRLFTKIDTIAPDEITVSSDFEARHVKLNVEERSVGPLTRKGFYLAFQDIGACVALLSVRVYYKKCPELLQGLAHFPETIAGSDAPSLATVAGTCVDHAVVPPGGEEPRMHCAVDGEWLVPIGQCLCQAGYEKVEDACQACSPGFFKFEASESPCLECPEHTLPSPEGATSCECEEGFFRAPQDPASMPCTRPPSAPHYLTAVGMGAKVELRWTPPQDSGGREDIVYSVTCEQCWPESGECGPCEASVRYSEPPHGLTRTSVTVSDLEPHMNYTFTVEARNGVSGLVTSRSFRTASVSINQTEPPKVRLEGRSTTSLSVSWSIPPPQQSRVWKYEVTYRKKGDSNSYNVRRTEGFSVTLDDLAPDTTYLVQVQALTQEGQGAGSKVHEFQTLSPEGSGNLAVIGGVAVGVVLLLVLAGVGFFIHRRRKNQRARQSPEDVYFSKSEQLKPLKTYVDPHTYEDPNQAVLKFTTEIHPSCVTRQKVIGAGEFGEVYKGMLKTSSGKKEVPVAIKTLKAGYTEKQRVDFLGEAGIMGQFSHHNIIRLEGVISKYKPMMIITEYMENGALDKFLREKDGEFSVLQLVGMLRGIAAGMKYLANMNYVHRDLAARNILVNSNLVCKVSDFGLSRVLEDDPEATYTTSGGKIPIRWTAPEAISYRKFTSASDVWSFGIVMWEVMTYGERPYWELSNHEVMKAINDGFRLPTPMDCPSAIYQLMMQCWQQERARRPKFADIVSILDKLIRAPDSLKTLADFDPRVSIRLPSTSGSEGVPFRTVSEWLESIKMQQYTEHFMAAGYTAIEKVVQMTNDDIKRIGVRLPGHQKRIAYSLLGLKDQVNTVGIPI
Epidermal growth factor receptor (Homo sapiens), sequence (P00533 whole entry): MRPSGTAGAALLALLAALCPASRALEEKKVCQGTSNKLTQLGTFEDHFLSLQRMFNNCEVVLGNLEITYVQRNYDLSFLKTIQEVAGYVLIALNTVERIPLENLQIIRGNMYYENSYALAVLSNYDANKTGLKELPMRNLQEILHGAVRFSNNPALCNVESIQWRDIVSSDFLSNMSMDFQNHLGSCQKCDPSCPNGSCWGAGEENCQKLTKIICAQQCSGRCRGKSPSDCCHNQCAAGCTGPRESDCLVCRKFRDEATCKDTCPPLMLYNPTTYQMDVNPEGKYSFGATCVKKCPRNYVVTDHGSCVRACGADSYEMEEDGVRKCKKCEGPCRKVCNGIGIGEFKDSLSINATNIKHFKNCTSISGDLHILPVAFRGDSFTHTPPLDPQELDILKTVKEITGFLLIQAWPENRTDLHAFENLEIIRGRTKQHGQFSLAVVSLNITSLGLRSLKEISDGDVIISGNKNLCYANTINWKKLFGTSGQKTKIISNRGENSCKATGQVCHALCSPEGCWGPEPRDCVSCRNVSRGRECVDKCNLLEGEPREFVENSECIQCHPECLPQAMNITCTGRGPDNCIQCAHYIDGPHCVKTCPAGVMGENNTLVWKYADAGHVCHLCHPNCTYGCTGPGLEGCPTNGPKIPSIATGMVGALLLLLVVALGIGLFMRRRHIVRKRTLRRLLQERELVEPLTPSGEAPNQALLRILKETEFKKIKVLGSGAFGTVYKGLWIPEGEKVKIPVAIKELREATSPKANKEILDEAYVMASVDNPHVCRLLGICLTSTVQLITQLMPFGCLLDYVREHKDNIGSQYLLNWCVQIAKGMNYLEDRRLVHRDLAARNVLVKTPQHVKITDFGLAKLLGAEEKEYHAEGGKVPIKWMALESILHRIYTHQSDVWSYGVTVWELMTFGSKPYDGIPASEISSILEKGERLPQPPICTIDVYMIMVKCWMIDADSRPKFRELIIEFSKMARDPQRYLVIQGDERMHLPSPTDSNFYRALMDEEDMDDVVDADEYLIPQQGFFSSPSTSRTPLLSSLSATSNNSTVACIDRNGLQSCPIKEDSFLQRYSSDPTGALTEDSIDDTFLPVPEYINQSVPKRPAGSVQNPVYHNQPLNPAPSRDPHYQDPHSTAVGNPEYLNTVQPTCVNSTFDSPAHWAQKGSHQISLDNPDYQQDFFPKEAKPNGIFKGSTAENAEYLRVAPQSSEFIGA

As usually defined, the residual activity is the signal under treatment as a percentage of the control signal. Turning to `COc1ccc2c(c1)/C(=C/c1cnc[nH]1)C(=O)N2`, the residual activity was 100% in assay [1]; 97% in [2]; 51% in assay [3]; 77% in [4]; 16% in assay [5]; 97% in assay [6].
Take `COc1cc2ncnc(Nc3ccc(OCc4ccccc4)cc3)c2cc1OC`: the residual activity in [1] was determined as 94%; in assay [2], 100%; in [7], 104%; in assay [3], 112%; in assay [8], 89%; in assay [9], 112%. The residual activity in assay [10] was 108%; in assay [11], 93%; in assay [12], 105%; in assay [13], 103%; in assay [14], 116%; in assay [15], 95%. Further, the residual activity was 102% in [4]; 94% in assay [5]; 94% in [16]; 104% in assay [17]; 125% in assay [18]; 108% in assay [19]. In addition, in assay [20], the residual activity came to 115%.
For `O=C1Nc2ccc3ncsc3c2/C1=C/c1c[nH]cn1`, the residual activity in assay [1] turned out to be 85%; in [2], 63%; in assay [7] it was 71%; in assay [3] it was 32%; in [8] it was 55%; in assay [9] it was 17%. The residual activity stood at 113% in assay [10]; 82% in [11]; 120% in assay [12]; 105% in assay [13]; 1% in assay [14]; 1% in assay [15]. For the same molecule, the residual activity in assay [4] is 1%; in [5], -5%; in assay [16] it was 58%; in [17], 24%; in assay [18], 77%; in [19], 31%. Further, the residual activity in assay [20] was 82%.

Values taken from ChEMBL document CHEMBL2218924, “A broad activity screen in support of a chemogenomic map for kinase signalling research and drug discovery” (Biochem J, 2013).
